Source: the OligoGym collection

Molecular target: SELO
Test: pooled miR-30 sensor sort-seq; sequence = guide strand
Details: shRNA
Also: reference of the scale not given here.

How did the sensor-assay potency score (higher = more potent) turn out when TGTTTGTGAAGTCGGCACCGGT was run?
Its sensor-assay potency score (higher = more potent) is -1.02.

Which sensor-assay potency score (higher = more potent) does the source give for TTGCCGCTGAAGAACAGCGCGG here?
Its sensor-assay potency score (higher = more potent) is -1.34.

For TTGTCGGTGTTGAGCACGCCGT, which sensor-assay potency score (higher = more potent) is on record?
The sensor-assay potency score (higher = more potent) was -1.37.

How did the sensor-assay potency score (higher = more potent) turn out when TCGCTGCATAGAAACTCCCGGA was run?
The sensor-assay potency score (higher = more potent) was -0.819.

Which sensor-assay potency score (higher = more potent) does the source give for ATCTTCTGCAGGTAGTGCCTTT here?
Its sensor-assay potency score (higher = more potent) is -1.13.

For AACACGTCGCGCACCACCGTGG, which sensor-assay potency score (higher = more potent) is on record?
The sensor-assay potency score (higher = more potent) was -0.914.

How did the sensor-assay potency score (higher = more potent) turn out when TTCCTCAGCACGTACTTCGGGT was run?
The sensor-assay potency score (higher = more potent) was -0.346.

Molecular target: SEMA3B
Test: as above
Details: shRNA

With TCTCCGGAGCACAACGTGCTGG as the sequence, how does the sensor-assay potency score (higher = more potent) read?
The sensor-assay potency score (higher = more potent) was -0.802.

Which sensor-assay potency score (higher = more potent) does the source give for TCACACTCCAGAAAGGCGCTGC here?
The sensor-assay potency score (higher = more potent) was 0.144.

For TAGATTTTGTCGTCGTCTGGGT, which sensor-assay potency score (higher = more potent) is on record?
Its sensor-assay potency score (higher = more potent) is 0.074.

How did the sensor-assay potency score (higher = more potent) turn out when ATGCTGTACACGCACACCGCAG was run?
The sensor-assay potency score (higher = more potent) was -1.8.

TTGGTGGAACTGAAGGTGCCAA was tested. Which sensor-assay potency score (higher = more potent) did it give?
The sensor-assay potency score (higher = more potent) was -0.717.

Which sensor-assay potency score (higher = more potent) does the source give for TTGGAAGAAATTTGCATGCTGG here?
The sensor-assay potency score (higher = more potent) was 0.12.

How did the sensor-assay potency score (higher = more potent) turn out when AACTGGATGACATCGTCTGGGA was run?
The sensor-assay potency score (higher = more potent) was -0.898.

How did the sensor-assay potency score (higher = more potent) turn out when TTGCATGCTGGTGACAGCGGCC was run?
The sensor-assay potency score (higher = more potent) was -0.767.

With TACCTTGACAAACTTGGGCTCA as the sequence, how does the sensor-assay potency score (higher = more potent) read?
The sensor-assay potency score (higher = more potent) was -0.131.

With TACTTTAGTACAGTCGGCCTGC as the sequence, how does the sensor-assay potency score (higher = more potent) read?
The sensor-assay potency score (higher = more potent) was 0.558.

Which sensor-assay potency score (higher = more potent) does the source give for TTGTGTTCCAGCAGCGCGGGAC here?
The sensor-assay potency score (higher = more potent) was -0.691.

How did the sensor-assay potency score (higher = more potent) turn out when TTCAGGAACGTCGTCCACTTGT was run?
Its sensor-assay potency score (higher = more potent) is -0.531.

Molecular target: SEMA5A
Test: as above
Details: shRNA

Which sensor-assay potency score (higher = more potent) does the source give for TTATGAAATATTATGGACCTAT here?
The sensor-assay potency score (higher = more potent) was -0.515.

Which sensor-assay potency score (higher = more potent) does the source give for TTGCAGTATCTTTCCTCGCGGT here?
Its sensor-assay potency score (higher = more potent) is -0.492.

For ATCTCTTCCAGCAAACAGCTGC, which sensor-assay potency score (higher = more potent) is on record?
Its sensor-assay potency score (higher = more potent) is -0.82.

TTGAAGACGCACACAGCTGAGG was tested. Which sensor-assay potency score (higher = more potent) did it give?
The sensor-assay potency score (higher = more potent) was -0.713.

With ATATCGTTCTTGCACACCCGGG as the sequence, how does the sensor-assay potency score (higher = more potent) read?
The sensor-assay potency score (higher = more potent) was -1.15.

TTAGAGTCAAACACACACGGCC was tested. Which sensor-assay potency score (higher = more potent) did it give?
The sensor-assay potency score (higher = more potent) was -0.151.

Which sensor-assay potency score (higher = more potent) does the source give for TCTTCCAGCAAACAGCTGCTTG here?
The sensor-assay potency score (higher = more potent) was -1.24.

Which sensor-assay potency score (higher = more potent) does the source give for TATCGTTCTTGCACACCCGGGC here?
The sensor-assay potency score (higher = more potent) was -0.125.

With TTCTTCGCTCTGAACTCCCGTA as the sequence, how does the sensor-assay potency score (higher = more potent) read?
Its sensor-assay potency score (higher = more potent) is -0.152.

How did the sensor-assay potency score (higher = more potent) turn out when TAGAACAGTACCGCATTTCGAT was run?
Its sensor-assay potency score (higher = more potent) is -0.368.

TTTCGATTCTCTGTCTTCCCAC was tested. Which sensor-assay potency score (higher = more potent) did it give?
Its sensor-assay potency score (higher = more potent) is 0.0611.

How did the sensor-assay potency score (higher = more potent) turn out when ATTAGAGTCAAACACACACGGC was run?
The sensor-assay potency score (higher = more potent) was -0.728.

Molecular target: SEMA6D
Test: as above
Details: shRNA

For TATTCTAAGGTACTCAACCTGT, which sensor-assay potency score (higher = more potent) is on record?
Its sensor-assay potency score (higher = more potent) is -0.752.

For TTTAGGAGAATCAATATTCTGT, which sensor-assay potency score (higher = more potent) is on record?
Its sensor-assay potency score (higher = more potent) is -0.109.

For TATGTCTGTAATAGACTGCAGA, which sensor-assay potency score (higher = more potent) is on record?
Its sensor-assay potency score (higher = more potent) is -0.657.

Which sensor-assay potency score (higher = more potent) does the source give for TTTTACATGATCCATAACGCTC here?
The sensor-assay potency score (higher = more potent) was -0.732.

How did the sensor-assay potency score (higher = more potent) turn out when TTGAATAGTGATAGTCGACAGT was run?
Its sensor-assay potency score (higher = more potent) is -0.481.

Which sensor-assay potency score (higher = more potent) does the source give for TTGATTTGTATTATGTCTGTAA here?
Its sensor-assay potency score (higher = more potent) is 0.267.

TACTGTATAAACTTGATCCCTG was tested. Which sensor-assay potency score (higher = more potent) did it give?
Its sensor-assay potency score (higher = more potent) is 0.49.

Which sensor-assay potency score (higher = more potent) does the source give for TTTCTTTCCTTGAAGCTCCATG here?
The sensor-assay potency score (higher = more potent) was -0.704.

TTTTTTTTGACATTTGTGCAAG was tested. Which sensor-assay potency score (higher = more potent) did it give?
The sensor-assay potency score (higher = more potent) was -0.63.
